Outcome and Potency data for eight compounds are collected here from PubChem BioAssay (NCATS).

A short description of assay [1]: Confirmation and Secondary Assay for Modulators of Hemoglobin Beta Chain Splicing at IVS2 705 locus (AID 930).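 Also: HeLa cells stably expressing the EGFP-705 splicing reporter.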 Particulars: HeLa EGFP-705 splicing reporter, GFP fluorescence, 48 h; series mostly up to 46.1 µM. The method, boiled down: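 Splice-correction reporter: EGFP cDNA split by beta-globin intron 2 bearing the 705 mutation, stably in HeLa. Compound incubation 2 days, 37C; fluorescent objects 5-250 µm summed per well.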

Assay [2] can be described thus: qHTS Assay for Identification of Small Molecule Antagonists for Thrombopoietin (TPO) Signaling Pathway (AID 918). Also: potency is read from the fitted curve at half-maximal effect; nearly all actives have a fitted effect of over 60% in size. The settings on record: TPO-dependent cell signaling reporter, antagonist mode. The method, boiled down: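 Inhibition read as reduced luciferase luminescence after 24 h at 37 C in IL-3-deprived Ba/F3 cells carrying human TPO receptor and GPIIb-promoter reporter, stimulated with 26 pM TPO (final, its EC50) alongside compound.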
In general terms: Quantitative high-throughput screening tests each substance at several concentrations.

Assay [3] is described as follows: Cell Viability - LYMP2-001 (AID 921). Also: nearly all actives have a fitted effect of over 70% in size. Also: potency is read from the fitted curve at half-maximal effect. Particulars: LYMP2-001 lymphoblastoid cell viability; series mostly up to 92.2 µM. The method, boiled down:
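Steps: seed 2500 lymphoblastoid cells/well; 5 hr, 37 C; add compound; 24 hr, 37 C; CellTiter-Glo reagent, 30 min room temperature; read luminescence. Concentration-response modeled by Hill equation for AC50.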

The target of assay [4] is Muscarinic acetylcholine receptor M1 (Rattus norvegicus) (UniProt P08482). As to the kind of experiment: qHTS Assay for Antagonists of Acetylcholine Muscarinic M1 Receptor: Kinetic Measurement of Intracellular Calcium Response (AID 943).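 Also: Fluo-4 calcium signal as peak divided by basal fluorescence over 4 min; nearly all actives have a fitted effect of over 75% in size.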 The settings on record: M1-expressing cells, kinetic intracellular calcium fluorescence; series mostly up to 35.3 µM. The method, boiled down:
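Antagonism measured as reduction of carbachol-evoked (EC80, 100 nM final) calcium flux in rat M1-CHO cells after 10 min compound exposure. Fluo-4 signal read kinetically; ratio of maximal to basal fluorescence.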

Assay [5] addresses Pyruvate kinase (Leishmania mexicana) (UniProt Q27686). As to the kind of experiment: qHTS Validation Assay for Inhibitors of Leishmania Mexicana Pyruvate Kinase (AID 945). The settings on record: purified L. mexicana pyruvate kinase, enzyme activity, E451W mutant enzyme; series mostly up to 57.5 µM. The gist of the method:
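The enzyme is a highly purified E451W mutant of LmPYK used at 0.2 nM. It converts 0.5 mM PEP and 0.1 mM ADP over 1 h at room temperature; product ATP is quantified by luciferase luminescence relative to DMSO controls.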

Assay [6] in a line: Cell Viability - LYMP1-002 - Assay at 16 hr (AID 948). Also: potency is read from the fitted curve at half-maximal effect. The settings on record: LYMP1-002 lymphoblastoid cell viability; series mostly up to 92.2 µM. The method, boiled down: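 Seed 2500 LYMP1-002 cells per well in complete medium and hold 5 hr at 37 C. Add compound across a concentration series and incubate 16 hr at 37 C. Add CellTiter-Glo, wait 30 min at room temperature, read luminescence.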

In assay [7] the target is Pyruvate kinase PKM (Homo sapiens) (UniProt P14618). As to the kind of experiment: qHTS Assay for Activators of Human Muscle Pyruvate Kinase (AID 954; active = well fitted curve in the direction sought with a large enough effect, not every such curve was filed as active). The settings on record: purified human muscle pyruvate kinase, luciferase-coupled luminescence, 1 h; series mostly up to 57.5 µM. The gist of the method: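 ATP production by PKM2 detected via luciferase luminescence after 1 h room-temperature reaction (0.1 nM enzyme, PEP at Km 0.5 mM, ADP 0.1 mM, pH 7.2 imidazole buffer). Inhibition scaled to no-enzyme control; activation referenced to 0.3 nM enzyme wells.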
Chain of Pyruvate kinase PKM (Homo sapiens) (P14618 whole entry, looked up): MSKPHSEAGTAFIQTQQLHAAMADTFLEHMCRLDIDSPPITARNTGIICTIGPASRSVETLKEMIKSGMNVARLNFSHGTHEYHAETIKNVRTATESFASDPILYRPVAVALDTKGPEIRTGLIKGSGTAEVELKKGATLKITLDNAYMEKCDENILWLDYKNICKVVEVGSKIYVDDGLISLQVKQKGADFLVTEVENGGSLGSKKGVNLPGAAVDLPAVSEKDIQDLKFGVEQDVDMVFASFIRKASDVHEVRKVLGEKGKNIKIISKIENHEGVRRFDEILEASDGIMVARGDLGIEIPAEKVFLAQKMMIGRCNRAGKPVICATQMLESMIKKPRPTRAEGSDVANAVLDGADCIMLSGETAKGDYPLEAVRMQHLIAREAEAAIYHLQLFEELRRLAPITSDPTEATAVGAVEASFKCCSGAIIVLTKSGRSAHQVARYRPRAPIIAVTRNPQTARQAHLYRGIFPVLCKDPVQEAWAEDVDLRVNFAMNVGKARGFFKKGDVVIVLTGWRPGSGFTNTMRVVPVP

A short description of assay [8]: MultiTox-Fluor Cytotoxicity Assay - LYMP1-002 - Dead Cells (AID 960). Also: nearly all actives have a fitted effect of over 60% in size. Also: potency is read from the fitted curve at half-maximal effect. Particulars: LYMP1-002 lymphoblastoid cells, dead-cell protease fluorescence; series mostly up to 46.1 µM. The gist of the method: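 Dead-cell fluorescence (Ex/Em 485/520) after 16 h compound exposure at 37 C of LYMP1-002 lymphoblastoid cells in complete medium; AC50 by Hill equation, with data scaled between DMSO and 15 uM tetraoctylammonium bromide.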

Assay [9] is described as follows: MultiTox-Fluor Cytotoxicity Assay - LYMP1-003 - Dead Cells (AID 961). Also: nearly all actives have a fitted effect of over 70% in size. Also: potency is read from the fitted curve at half-maximal effect. The settings on record: LYMP1-003 lymphoblastoid cells, dead-cell protease fluorescence; series mostly up to 92.2 µM. The gist of the method:
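Dead-cell protease release, detected as bis-AAF-R110 fluorescence at 485/520 nm, was measured in LYMP1-003 cells after 16 h compound treatment at 37 C. AC50 values came from Hill-modeled qHTS curves normalized to DMSO (0%) and 15 uM tetraoctylammonium bromide (100%).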

Assay [10] in a line: MultiTox-Fluor Cytotoxicity Assay - LYMP1-003 - Live Cells (AID 962).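 Also: cells exposed to compound for 16 hours at 37 °C.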 Also: potency is read from the fitted curve at half-maximal effect. The settings on record: LYMP1-003 lymphoblastoid cells, MultiTox-Fluor live-cell protease fluorescence; series mostly up to 92.2 µM. The gist of the method:
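Live-cell protease activity (GF-AFC substrate, 405/510 nm, 60 min at room temperature) after 16 h, 37 C compound exposure of human lymphoblastoid LYMP1-003 cells; concentration-response fitted to the Hill equation for AC50.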

Assay [11] is described as follows: Cell Viability - LYMP1-003 - Assay at 24 hr (AID 963). Also: potency is read from the fitted curve at half-maximal effect. The settings on record: LYMP1-003 lymphoblastoid cell viability; series mostly up to 92.2 µM. The gist of the method:
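Concentration-response qHTS: ATP loss measured by CellTiter-Glo luminescence after 24 h compound exposure at 37 C. Cells were LYMP1-003 human lymphoblastoid, 2500 per well. AC50 derived via standard Hill equation modeling.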

A short description of assay [12]: Cell Viability - LYMP1-003 - Assay at 40 hr (AID 964). Also: nearly all actives have a fitted effect of over 60% in size. Also: potency is read from the fitted curve at half-maximal effect. The settings on record: LYMP1-003 lymphoblastoid viability; series mostly up to 92.2 µM. The method, boiled down: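 Viability is taken as cellular ATP, read by CellTiter-Glo luminescence after 40 h of compound exposure at 37 C. Cells: human lymphoblastoid line LYMP1-003 at 2500/well; AC50 values derived by Hill-equation fitting of concentration-response data.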

A short description of assay [13]: Cell Viability - LYMP2-003 (AID 965).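 Also: cells exposed to compounds for 24 h before reading; nearly all actives have a fitted effect of over 50% in size.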 Also: potency is read from the fitted curve at half-maximal effect. Particulars: LYMP2-003 lymphoblastoid cell viability; series mostly up to 92.2 µM. The method, boiled down:
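Seed 2500 lymphoblastoid cells/well; incubate 5 hr, 37 C; add compounds; incubate 24 hr, 37 C; add CellTiter-Glo, 30 min RT; read luminescence. AC50 from Hill fit.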

The nature of assay [14]: Cell Viability - LYMP2-004 (AID 966). Also: nearly all actives have a fitted effect of over 65% in size. Also: potency is read from the fitted curve at half-maximal effect. The settings on record: LYMP2-004 lymphoblastoid cell viability, qHTS; series mostly up to 92.2 µM. The gist of the method: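 AC50 values come from Hill modelling of concentration-dependent loss of intracellular ATP, measured by CellTiter-Glo luminescence. Human LYMP2-004 lymphoblastoid cells (2500/well) were exposed to compound for 24 h at 37 C.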

The nature of assay [15]: Cell Viability - LYMP2-005 (AID 967). Also: potency is read from the fitted curve at half-maximal effect. The settings on record: LYMP2-005 lymphoblastoid cell viability; series mostly up to 92.2 µM. The method, boiled down:
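Acute cytotoxicity is scored as a concentration-dependent drop in intracellular ATP in human lymphoblastoid LYMP2-005 cells after 24 h compound treatment. ATP is quantified by luciferase luminescence, and AC50 is derived by Hill-equation modelling.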

A short description of assay [16]: MultiTox-Fluor Cytotoxicity Assay - LYMP1-001 - Dead Cells (AID 946). Particulars: LYMP1-001 lymphoblastoid cells, dead-cell protease fluorescence; series mostly up to 92.2 µM. The method, boiled down:
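Cytotoxicity as increased dead-cell protease fluorescence (bis-AAF-R110, 485/520 nm), read 60 min after MultiTox-Fluor reagent. Human lymphoblastoid line exposed 16 h; Hill-fitted AC50, with DMSO as 0% and 15 uM tetraoctylammonium bromide as 100%.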

The nature of assay [17]: MultiTox-Fluor Cytotoxicity Assay - LYMP1-001 - Live Cells (AID 947). The settings on record: LYMP1-001 lymphoblastoid cells, live-cell protease fluorescence viability; series mostly up to 92.2 µM.
Assay [18] is described as follows: MultiTox-Fluor Cytotoxicity Assay - LYMP1-002 - Live Cells (AID 955).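 Also: cells exposed to compound for 16 hours.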 Particulars: LYMP1-002 lymphoblastoid live-cell protease fluorescence viability; series mostly up to 46.1 µM. The gist of the method:
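After 16 h compound exposure at 37 C, live LYMP1-002 lymphoblastoid cells (2500/well) were quantified by cleavage of cell-permeant GF-AFC substrate, read at 405/510 nm after 60 min. Concentration-response fitted with Hill equation for AC50.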

Structures are written as SMILES. Records with an inconclusive call do not appear. The source made the active and inactive calls. Unless noted, calls follow the shape of the dose curve; as a rule, active = well fitted curve in the direction sought with a large enough effect; inconclusive = small, poorly fitted or top-dose-only effect, or another doubt; inactive = no such curve, though single readings can be large; an effect the other way counts as inactive or inconclusive.

Chain of Pyruvate kinase (Leishmania mexicana) (Q27686 2-499 E452W): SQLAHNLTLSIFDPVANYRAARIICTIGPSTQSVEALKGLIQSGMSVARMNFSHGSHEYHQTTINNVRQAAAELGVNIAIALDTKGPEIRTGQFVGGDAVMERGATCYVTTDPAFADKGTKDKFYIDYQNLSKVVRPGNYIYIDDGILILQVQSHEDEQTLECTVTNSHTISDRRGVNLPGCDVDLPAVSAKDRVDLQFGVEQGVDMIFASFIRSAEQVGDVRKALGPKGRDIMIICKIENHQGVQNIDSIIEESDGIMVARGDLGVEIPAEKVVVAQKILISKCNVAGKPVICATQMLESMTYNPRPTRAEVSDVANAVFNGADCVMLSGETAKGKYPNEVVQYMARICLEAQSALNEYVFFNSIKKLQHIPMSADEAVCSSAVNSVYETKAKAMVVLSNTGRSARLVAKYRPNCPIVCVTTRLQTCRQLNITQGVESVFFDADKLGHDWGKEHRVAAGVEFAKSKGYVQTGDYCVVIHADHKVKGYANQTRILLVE
Chain of Muscarinic acetylcholine receptor M1 (Rattus norvegicus) (P08482 whole entry, looked up): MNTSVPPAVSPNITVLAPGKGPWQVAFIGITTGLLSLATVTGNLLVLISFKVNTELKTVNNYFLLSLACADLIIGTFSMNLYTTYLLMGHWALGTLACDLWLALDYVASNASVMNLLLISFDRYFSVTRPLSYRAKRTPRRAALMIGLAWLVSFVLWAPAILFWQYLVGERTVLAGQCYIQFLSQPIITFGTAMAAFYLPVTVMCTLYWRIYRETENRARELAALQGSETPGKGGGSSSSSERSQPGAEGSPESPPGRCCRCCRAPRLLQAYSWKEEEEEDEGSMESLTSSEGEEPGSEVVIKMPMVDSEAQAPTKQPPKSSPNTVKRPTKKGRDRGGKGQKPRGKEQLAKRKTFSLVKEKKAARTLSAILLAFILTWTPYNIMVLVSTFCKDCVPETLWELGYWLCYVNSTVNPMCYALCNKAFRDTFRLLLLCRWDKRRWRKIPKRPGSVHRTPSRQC

As to `CCCCc1nc(Cl)c(CO)n1Cc1ccc(-c2ccccc2-c2nn[nH]n2)cc1`, in assay [1], the compound was classed as inactive.

Regarding `Oc1ccc(O)cc1`, the Potency in [2] was 12.6 µM (active); in assay [3] it was 25.1 µM (active); in [6], 31.6 µM (active); in [8], 12.6 µM (active); in [9] it was 12.6 µM (active); in [10], 50.1 µM (active). Moreover, the Potency in assay [11] was 39.8 µM (active); in assay [12], 12.6 µM (active); in assay [13], 39.8 µM (active); in [14] it was 39.8 µM (active); in [15], 39.8 µM (active). Besides, the compound was classed as inactive in assay [1], in [4], in [5] and in assay [7].

For `O=c1ccc2ccccc2o1`, the Potency result in assay [3], in assay [16], in [17], in assay [6], in assay [18] and in assay [8] was “inactive” each time. Also, the Potency result in assay [9], in assay [10], in [11], in assay [12], in assay [13] and in assay [14] was “inactive” throughout. The Potency result in assay [15] was “inactive”. For the same compound, in assay [1], the outcome was inactive.

Turning to `COC1=CC(=O)C[C@@H](C)[C@]12Oc1c(Cl)c(OC)cc(OC)c1C2=O`, the Potency entry in [3], in assay [16], in assay [17], in assay [6], in [18] and in assay [9] was “inactive” each time. The Potency entry in [10], in assay [11], in assay [13], in assay [14] and in assay [15] was “inactive” each time. The result in [1] was inactive.

`CCCCCCc1ccc(O)cc1O`: the Potency entry in [3], in [16], in [17], in assay [6], in [18] and in [9] was “inactive” throughout. In addition, the Potency entry in [10], in assay [11], in [13] and in assay [15] was “inactive” throughout. In addition, in assay [1], the call was inactive.

With `C=C(CC)C(=O)c1ccc(OCC(=O)O)c(Cl)c1Cl`, the Potency in assay [3] is 50.1 µM (active); in [8] it was 31.6 µM (active); in assay [9] it was 50.1 µM (active); in assay [13], 50.1 µM (active). Further, the outcome in assay [1] was inactive. In addition, the Potency result in assay [17], in assay [18], in assay [10] and in [11] was “inactive” throughout.

With `CC(=O)N(O)CCCCCNC(=O)CCC(=O)N(O)CCCCCNC(=O)CCC(=O)N(O)CCCCCN`, the call in assay [1] was inactive.

As to `CCCCC(CC)CN=C(N)NC(N)=NCCCCCCN=C(N)NC(N)=NCC(CC)CCCC` (centres undefined), the compound was called inactive in [1].
